From PubChem
Shown are actives, neighbours in structure and some others; about 2.4% of the full set was active somewhere.
D2 antag: D2 dopamine receptor (human) antagonism; P14416; 340,000 tested, 2% active; HEK293 TREx D2 cells, calcium flux, dopamine EC80; inhibition, % at 10 µM; AID 485344; in the data active means inhibition above about 30%; inactive means below that, where a call was filed
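Antagonism is scored as inhibition of an EC80 dopamine-evoked calcium signal in a force-coupled, tetracycline-inducible HEK293 T-REx D2 line, with compound present 180 s before agonist.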
D2 PAM-1: positive allosteric modulators of human D2 dopamine receptor; P14416; AID 485347; potentiation, % at 10 µM; 340,000 tested, 0.34% active; HEK293 T-REx D2, calcium flux, EC20 dopamine potentiation;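 active means potentiation over 3 SD above the plate norm, cut at about 30% in these data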
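Potentiation of an EC20 dopamine calcium response is measured in a force-coupled, tetracycline-inducible Hek293 Trex D2 line. Compound-only kinetic reads over 180 s flag agonists before dopamine addition.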
D2 ag-1: agonists of human D2 dopamine receptor. HEK293 T-REx D2 cells, calcium flux agonist mode. activation, % at 2 µM. 340,000 tested, 0.53% active. AID 485358;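 active means activation over 3 SD above normal in the single-dose calcium agonist read, cut at about 30% in these data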
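Agonism is scored from calcium flux in a force-coupled, inducible HEK293 cell line expressing D2, read kinetically for 180 s after compound addition against dopamine controls.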
D2 PAM-2: positive allosteric modulators of human D2 dopamine receptor; DiscoveRx D2 beta-arrestin cells, luminescence, 90 min; 100% = 57 uM dopamine signal; potentiation, % (no concentration beside the values); 360,000 tested, 0.23% active; AID 624464; in the data active means potentiation above about 50%; inconclusive means mostly about 30% to 49%
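PathHunter beta-arrestin assay in DiscoveRx D2 cells. Compounds were added with an EC20 of dopamine (50 nM final) for 90 min at 37 deg C. Luminescence was read 1 h after detection reagent, with 57 uM dopamine as the EC100 control.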
D2 ag-2: human D2 receptor agonism in beta-arrestin assay; P14416; DiscoveRx PathHunter D2 beta-arrestin, luminescence, 90 min; 100% = 57 uM dopamine signal; activation, % (concentration not given with the values); 360,000 tested, 0.084% active; AID 624465; in the data active means activation above about 40%; inconclusive means between about 15% and that limit
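DiscoveRx PathHunter D2 beta-arrestin cells (2,100/well) attached overnight, then compound-stimulated 90 min at 37 C in HBSS/10 mM HEPES/0.1% Tween-20 buffer; beta-galactosidase complementation read by luminescence after 1 h at ambient temperature. Dopamine 57 uM final (EC100) as control.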
D3 arrestin ag: D3 receptor agonism confirmed, beta-arrestin readout; shares compounds with D2 ag-1; DiscoveRx D3 beta-arrestin cells, luminescence, 90 min; Potency, µM (titrated, usually from 76.9 µM), most hits filed as activators; 2,300 tested, 4% active; AID 720506; further: nearly all actives have a fitted effect of over 70% in size
Target sequence (P35462 whole entry, looked up): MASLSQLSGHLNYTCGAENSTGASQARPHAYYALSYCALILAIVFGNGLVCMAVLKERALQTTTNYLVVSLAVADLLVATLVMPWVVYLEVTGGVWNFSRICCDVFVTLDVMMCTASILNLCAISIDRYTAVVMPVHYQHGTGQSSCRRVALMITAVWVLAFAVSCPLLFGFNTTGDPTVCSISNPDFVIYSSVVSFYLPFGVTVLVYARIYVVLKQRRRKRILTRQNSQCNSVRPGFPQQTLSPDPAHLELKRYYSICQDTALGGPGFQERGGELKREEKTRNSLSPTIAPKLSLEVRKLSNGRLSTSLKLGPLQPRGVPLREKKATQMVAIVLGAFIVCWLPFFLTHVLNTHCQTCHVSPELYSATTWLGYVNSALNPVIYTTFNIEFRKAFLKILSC
D2 ag-3: D2 receptor agonism, beta-arrestin counterscreen. shares compounds with D2 ag-1. DiscoveRx PathHunter D2 beta-arrestin, luminescence, 90 min; response scale: percent relative to full dopamine signal. Potency, µM (doses to about 76.9 µM), usual class: activators. 2,300 tested, 5.9% active. AID 720507; further: nearly all actives have a fitted effect of over 70% in size
A number is an active result; . = inactive; ? = inconclusive; / = no result shown. Unless noted, the call rests on the fitted dose curve; in most records, active means well fitted activation curve with a large enough effect; inconclusive means small, poorly fitted or top-dose-only effect; inactive means flat fitted curve, though single readings scatter.

SMILES	D2 antag	D2 PAM-1	D2 ag-1	D2 PAM-2	D2 ag-2	D3 arrestin ag	D2 ag-3
O=C(Nc1ccc(Cl)cc1)c1nc[nH]c1C(=O)N1CCc2ccccc2C1	51	.	.	.	.	.	.
Cn1c(=O)c2[nH]c(N3CCN(c4ccccn4)CC3)nc2n(C)c1=O	.	.	.	/	/	.	.
O=C(Nc1ccccc1F)c1ccc(CN2CCN(c3ccccc3)CC2)cc1	80.9	.	85.1	.	?	.	17.8µM
CC(=O)N1CCOc2cc(S(=O)(=O)Nc3c(C)cccc3C(C)C)c(Cl)cc21	/	.	.	/	/	/	/
O=C(c1ccc(Br)o1)N1CC=C(c2ccccc2)CC1	/	/	/	.	.	/	/
C=CCc1ccc(OCCCCN2CCC(C)CC2)c(OC)c1	.	.	.	.	.	/	/
Cc1ccc(NC(=O)c2cc3c(=O)[nH]c4ccccc4c3n2C)cc1F	/	.	.	/	/	/	/
O=C(CC1NCCNC1=O)Nc1cccc(F)c1 (configuration not stated)	/	.	.	/	/	/	/
O=C(CCn1c(=O)oc2ccccc21)Nc1cccc(Cl)c1	.	.	.	.	.	/	/
CCOC(=O)c1ccccc1NC(=O)CSc1nc2ncccc2o1	/	.	.	/	/	/	/
O=C(c1ccccc1)N1CCN(Cc2cccc(Oc3ccccc3)c2)CC1	.	.	49	.	.	.	.
O=C(Cn1ccc2ccccc2c1=O)N1CCN(Cc2ccc3c(c2)OCO3)CC1	.	.	30	.	.	.	.
N/C(=N\OC(=O)c1ccc(Br)cc1)c1cccc([N+](=O)[O-])c1	.	.	.	?	.	/	/
CCOc1ccc(C(=O)Nc2cccc(NC(=O)c3ccco3)c2)cc1Cl	/	.	/	/	/	/	/
Cc1ccccc1NC(=O)CN1CCc2ccccc2C1	40.1	.	67.9	.	?	?	?
CCOc1ccc(NC(=O)Cn2c(=O)n(CCc3ccccc3)c(=O)c3c4c(sc32)CN(C(C)=O)CC4)cc1	/	.	.	/	/	/	/
COc1ccc2oc(C(=O)OCC(=O)N3CCN(C(C)=O)CC3)c(C)c2c1	.	.	.	.	.	/	/
CCOC(=O)Cn1nnnc1CN(Cc1ccc(OC)cc1)Cc1cc2cc(CC)ccc2[nH]c1=O	.	.	.	.	.	.	.
CCC(=O)N1CCc2cc(S(=O)(=O)CCC(=O)Nc3ccc(CC)cc3)ccc21	.	.	.	.	.	/	/
CCc1ccccc1-n1c2c(cc(-c3nc(-c4ccc(Cl)cc4)cs3)c1=O)C(=O)CC(C)(C)C2	/	.	.	/	/	/	/
COc1ccccc1CCC(=O)OCC(=O)Nc1c(C)nn(-c2ccccc2)c1C	.	.	.	.	.	/	/
CCOc1ccc(S(=O)(=O)N2CCCCC2)cc1NC(=O)Cc1ccc(OC)cc1	/	/	/	.	.	/	/
CCn1cc(C(=O)N2CCN(Cc3ccc4c(c3)OCO4)CC2)c(=O)c2ccc(C)nc21	.	.	68	.	.	.	.
COc1ccc(CN2CCN(c3ccccn3)CC2)cc1OCc1ccccc1	87	.	72	.	?	.	?
Cc1ccccc1CN1CCN(CC(=O)NCCCN2CCN(c3ccc(F)cc3)CC2)C1=O	64.1	.	.	.	.	.	.
SMILES	D2 antag	D2 PAM-1	D2 ag-1	D2 PAM-2	D2 ag-2	D3 arrestin ag	D2 ag-3
Nc1nc(CN2CCN(c3cccc(Cl)c3)CC2)nc(N2CCCc3ccccc32)n1	70.4	.	42.1	.	?	.	?
CC(C)OCc1cc(CN2CCN(c3cccc(C(F)(F)F)c3)CC2)c(O)c2ncccc12	/	.	.	/	/	/	/
COc1ccccc1C1CCN(c2ccc(CO)cc2[N+](=O)[O-])CC1	.	.	.	.	.	/	/
CCc1ccccc1NC(=O)CN(c1ccccc1OC)S(=O)(=O)c1ccc(C)cc1	/	.	.	/	/	/	/
Cc1nc2c(C#N)c(C)[nH]n2c(=O)c1Cc1ccccc1	.	.	.	.	.	/	/
Cc1c(Cl)cccc1NC(=S)N/N=C/c1ccccc1Cl	.	.	.	.	?	/	/
CCN1CCN(Cc2ccc(OC)c(OCc3ccccc3)c2)CC1	.	.	.	.	.	/	/
CCN(CC)c1ccc(NC(=O)CN2CCN(c3ccccc3OC)CC2)cc1	/	.	.	/	/	/	/
CC(=O)Nc1ccc(S(=O)(=O)N2CCC3(CC2)CC(=O)c2ccccc2O3)cc1	.	.	.	.	.	/	/
Cc1ccc(CN2CCN(c3ncccn3)CC2)o1	86	.	85	?	?	.	?
CCOC(=O)c1c(CSc2ccccc2)n(C)c2cc(Br)c(O)c(CN(C)C)c12	.	.	.	.	.	/	/
C=CCN1C(=O)C(Cc2ccccc2Cl)SC1=Nc1ccc(C(=O)O)cc1 (configuration not stated)	.	.	.	.	.	/	/
CN(C)S(=O)(=O)c1ccc(Cl)c(NC(=O)CN2CCN(c3ccccn3)CC2)c1	.	.	69.1	.	?	?	31.6µM
Cc1nc(SCC(=O)OC(C)(C)C)c2c3c(sc2n1)CCCC3	/	.	.	/	/	/	/
CCN1CCN(C(=O)Cn2ncc3c4ccccc4n(Cc4ccccc4)c3c2=O)CC1	/	.	.	/	/	/	/
Cc1cn2c(=O)c(C(=O)N3CCN(c4ccccc4)CC3)cnc2s1	.	.	.	.	.	.	.
Cc1c(C#N)c(N)c(C(=O)c2ccccc2)n1Cc1ccccc1	.	.	.	.	.	/	/
COc1ccc(-c2nn3c(=O)cc(CN4CCN(C(=O)c5ccc(C(C)(C)C)cc5)CC4)nc3s2)cc1	/	.	.	/	/	/	/
Nc1ccc(-c2nc3cc([N+](=O)[O-])ccc3o2)cc1	.	.	.	.	.	.	.
C=CCN=c1scc(-c2ccco2)n1/N=C/c1ccc(O)c(O)c1O	88	.	74	101	90	40µM	35µM
